Results on 29 targets are retold here after the supplement of paper PMC12819154, “High-throughput peptide-centric local stability assay extends protein–ligand identification to membrane proteins, tissues and bacteria” (Nature Structural & Molecular Biology, 2025).

UniProt O14802, sequence (O14802 whole entry): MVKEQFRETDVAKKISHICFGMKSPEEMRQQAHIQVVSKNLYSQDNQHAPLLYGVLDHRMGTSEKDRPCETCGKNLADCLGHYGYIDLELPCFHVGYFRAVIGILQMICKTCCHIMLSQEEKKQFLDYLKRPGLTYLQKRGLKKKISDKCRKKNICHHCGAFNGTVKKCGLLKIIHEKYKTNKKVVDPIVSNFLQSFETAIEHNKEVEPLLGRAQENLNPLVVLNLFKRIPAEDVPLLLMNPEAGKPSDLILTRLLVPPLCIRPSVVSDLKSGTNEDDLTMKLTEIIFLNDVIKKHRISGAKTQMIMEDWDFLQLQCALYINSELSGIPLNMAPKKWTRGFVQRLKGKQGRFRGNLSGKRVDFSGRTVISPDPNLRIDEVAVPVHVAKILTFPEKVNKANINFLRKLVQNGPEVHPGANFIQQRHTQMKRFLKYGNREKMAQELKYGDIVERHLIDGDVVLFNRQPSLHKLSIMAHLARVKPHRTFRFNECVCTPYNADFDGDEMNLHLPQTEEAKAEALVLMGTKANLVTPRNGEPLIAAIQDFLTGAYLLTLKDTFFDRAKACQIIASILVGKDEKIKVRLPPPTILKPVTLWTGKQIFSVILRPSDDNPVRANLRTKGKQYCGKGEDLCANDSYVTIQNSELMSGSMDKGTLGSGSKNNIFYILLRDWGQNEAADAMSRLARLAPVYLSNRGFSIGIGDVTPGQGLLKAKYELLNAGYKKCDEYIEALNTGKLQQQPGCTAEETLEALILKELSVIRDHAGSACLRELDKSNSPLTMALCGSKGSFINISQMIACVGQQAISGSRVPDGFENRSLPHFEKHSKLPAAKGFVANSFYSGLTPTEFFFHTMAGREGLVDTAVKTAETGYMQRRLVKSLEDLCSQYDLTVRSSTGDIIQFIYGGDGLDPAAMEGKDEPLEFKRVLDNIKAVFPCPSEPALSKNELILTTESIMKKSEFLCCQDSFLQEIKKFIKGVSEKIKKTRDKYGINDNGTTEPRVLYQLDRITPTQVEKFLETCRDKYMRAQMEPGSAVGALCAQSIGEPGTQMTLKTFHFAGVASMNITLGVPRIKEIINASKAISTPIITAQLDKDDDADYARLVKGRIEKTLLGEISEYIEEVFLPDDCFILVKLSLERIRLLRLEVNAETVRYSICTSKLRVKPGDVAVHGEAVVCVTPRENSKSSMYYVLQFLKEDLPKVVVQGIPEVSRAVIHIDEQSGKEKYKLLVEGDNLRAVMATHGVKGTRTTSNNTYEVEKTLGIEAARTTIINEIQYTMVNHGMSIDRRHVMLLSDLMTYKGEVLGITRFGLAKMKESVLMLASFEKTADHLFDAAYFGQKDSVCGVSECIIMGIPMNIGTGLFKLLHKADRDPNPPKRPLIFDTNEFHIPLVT
UniProt P13010, sequence (P13010 whole entry): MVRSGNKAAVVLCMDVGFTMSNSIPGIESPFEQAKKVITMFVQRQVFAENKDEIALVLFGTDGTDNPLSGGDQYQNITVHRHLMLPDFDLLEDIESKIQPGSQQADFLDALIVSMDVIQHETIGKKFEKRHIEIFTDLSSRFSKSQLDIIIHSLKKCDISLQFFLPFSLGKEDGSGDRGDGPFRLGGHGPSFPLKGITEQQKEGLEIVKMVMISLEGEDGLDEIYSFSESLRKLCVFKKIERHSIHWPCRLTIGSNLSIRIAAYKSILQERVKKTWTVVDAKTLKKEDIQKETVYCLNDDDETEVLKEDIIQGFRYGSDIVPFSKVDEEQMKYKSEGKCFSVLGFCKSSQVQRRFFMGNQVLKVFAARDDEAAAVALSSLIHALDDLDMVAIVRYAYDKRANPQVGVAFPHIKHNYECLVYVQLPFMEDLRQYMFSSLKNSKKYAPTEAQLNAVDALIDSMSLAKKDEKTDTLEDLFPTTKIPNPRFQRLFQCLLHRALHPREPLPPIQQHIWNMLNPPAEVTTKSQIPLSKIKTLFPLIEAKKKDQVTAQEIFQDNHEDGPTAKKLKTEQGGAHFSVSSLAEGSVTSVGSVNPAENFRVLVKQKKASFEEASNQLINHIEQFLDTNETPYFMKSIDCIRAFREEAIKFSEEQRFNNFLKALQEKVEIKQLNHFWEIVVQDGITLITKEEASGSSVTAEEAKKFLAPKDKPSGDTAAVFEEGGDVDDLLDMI
UniProt P04049, sequence (P04049 whole entry): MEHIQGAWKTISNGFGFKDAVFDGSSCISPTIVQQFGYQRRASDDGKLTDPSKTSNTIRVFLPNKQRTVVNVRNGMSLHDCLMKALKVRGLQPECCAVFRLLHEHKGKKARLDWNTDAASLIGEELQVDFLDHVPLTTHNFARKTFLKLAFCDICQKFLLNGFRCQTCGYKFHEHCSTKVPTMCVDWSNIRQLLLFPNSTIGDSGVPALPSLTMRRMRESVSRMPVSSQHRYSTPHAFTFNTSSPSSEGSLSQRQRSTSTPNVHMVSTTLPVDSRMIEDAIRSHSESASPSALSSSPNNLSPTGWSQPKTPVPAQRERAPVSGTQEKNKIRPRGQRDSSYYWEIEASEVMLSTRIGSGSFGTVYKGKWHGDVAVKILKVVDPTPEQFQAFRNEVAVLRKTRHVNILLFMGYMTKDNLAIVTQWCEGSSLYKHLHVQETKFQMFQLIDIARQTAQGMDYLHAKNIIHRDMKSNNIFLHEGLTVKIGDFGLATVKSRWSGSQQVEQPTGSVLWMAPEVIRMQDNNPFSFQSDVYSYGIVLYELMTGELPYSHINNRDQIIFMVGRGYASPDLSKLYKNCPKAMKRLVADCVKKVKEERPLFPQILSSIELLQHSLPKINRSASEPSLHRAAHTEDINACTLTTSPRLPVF
UniProt O60331, sequence (O60331 whole entry): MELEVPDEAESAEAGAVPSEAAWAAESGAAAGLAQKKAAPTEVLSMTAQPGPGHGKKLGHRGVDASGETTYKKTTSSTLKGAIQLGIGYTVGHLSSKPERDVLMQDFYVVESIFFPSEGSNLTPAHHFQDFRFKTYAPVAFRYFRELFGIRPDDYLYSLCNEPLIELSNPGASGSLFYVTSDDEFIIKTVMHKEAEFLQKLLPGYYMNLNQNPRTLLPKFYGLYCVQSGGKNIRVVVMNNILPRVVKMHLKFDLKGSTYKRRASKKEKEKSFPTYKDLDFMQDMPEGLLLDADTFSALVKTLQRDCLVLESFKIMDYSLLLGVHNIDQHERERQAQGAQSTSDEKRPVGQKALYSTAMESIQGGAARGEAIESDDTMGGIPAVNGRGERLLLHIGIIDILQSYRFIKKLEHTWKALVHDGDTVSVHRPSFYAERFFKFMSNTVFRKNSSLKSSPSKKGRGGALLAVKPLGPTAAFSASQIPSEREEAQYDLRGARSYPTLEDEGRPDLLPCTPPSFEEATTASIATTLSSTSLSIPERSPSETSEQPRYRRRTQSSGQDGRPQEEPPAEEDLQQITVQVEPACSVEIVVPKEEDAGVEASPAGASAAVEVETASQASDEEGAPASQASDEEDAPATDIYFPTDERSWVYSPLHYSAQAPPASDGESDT
UniProt P02100, sequence (P02100 whole entry): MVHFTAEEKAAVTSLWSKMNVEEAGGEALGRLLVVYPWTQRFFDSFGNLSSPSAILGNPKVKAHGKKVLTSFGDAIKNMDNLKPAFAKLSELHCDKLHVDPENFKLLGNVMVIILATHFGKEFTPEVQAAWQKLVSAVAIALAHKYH
UniProt Q9Y3A2, sequence (Q9Y3A2 whole entry): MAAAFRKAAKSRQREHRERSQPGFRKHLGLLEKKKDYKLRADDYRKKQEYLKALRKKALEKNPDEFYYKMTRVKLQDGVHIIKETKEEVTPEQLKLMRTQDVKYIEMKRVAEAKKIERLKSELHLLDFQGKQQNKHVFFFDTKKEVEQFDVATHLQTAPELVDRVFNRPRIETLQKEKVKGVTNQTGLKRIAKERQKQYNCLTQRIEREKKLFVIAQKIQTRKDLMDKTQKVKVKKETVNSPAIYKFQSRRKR
UniProt P0DMV8, sequence (P0DMV8 whole entry, looked up): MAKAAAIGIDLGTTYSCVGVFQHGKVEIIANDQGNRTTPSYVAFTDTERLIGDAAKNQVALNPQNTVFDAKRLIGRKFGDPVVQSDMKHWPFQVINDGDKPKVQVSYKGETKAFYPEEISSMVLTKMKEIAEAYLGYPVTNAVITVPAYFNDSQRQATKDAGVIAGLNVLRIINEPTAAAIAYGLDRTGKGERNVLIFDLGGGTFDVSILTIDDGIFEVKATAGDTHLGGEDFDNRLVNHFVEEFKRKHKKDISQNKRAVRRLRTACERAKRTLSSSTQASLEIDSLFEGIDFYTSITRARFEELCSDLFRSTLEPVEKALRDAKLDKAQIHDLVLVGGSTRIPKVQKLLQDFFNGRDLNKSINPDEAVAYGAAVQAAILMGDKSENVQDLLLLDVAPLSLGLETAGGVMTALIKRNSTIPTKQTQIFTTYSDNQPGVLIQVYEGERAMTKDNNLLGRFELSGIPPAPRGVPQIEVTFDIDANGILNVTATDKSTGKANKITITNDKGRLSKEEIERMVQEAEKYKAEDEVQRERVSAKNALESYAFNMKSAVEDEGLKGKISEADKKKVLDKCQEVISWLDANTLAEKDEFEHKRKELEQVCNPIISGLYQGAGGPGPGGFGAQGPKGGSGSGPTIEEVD
UniProt Q9BUB5, sequence (Q9BUB5 whole entry, looked up): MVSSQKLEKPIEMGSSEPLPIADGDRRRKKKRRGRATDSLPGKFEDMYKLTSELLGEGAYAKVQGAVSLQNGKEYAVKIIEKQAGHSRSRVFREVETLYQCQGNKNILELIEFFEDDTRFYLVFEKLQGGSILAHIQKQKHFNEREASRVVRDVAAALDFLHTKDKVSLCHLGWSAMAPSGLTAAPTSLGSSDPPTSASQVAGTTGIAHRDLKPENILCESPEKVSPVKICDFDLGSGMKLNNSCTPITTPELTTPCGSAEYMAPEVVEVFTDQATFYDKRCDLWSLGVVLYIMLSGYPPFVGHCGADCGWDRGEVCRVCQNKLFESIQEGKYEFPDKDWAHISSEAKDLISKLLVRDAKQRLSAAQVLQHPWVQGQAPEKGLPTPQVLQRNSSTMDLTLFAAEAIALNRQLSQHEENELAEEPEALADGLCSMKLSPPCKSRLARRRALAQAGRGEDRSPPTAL

Compound in this test: CN[C@@H]1C[C@H]2O[C@@](C)([C@@H]1OC)n1c3ccccc3c3c4c(c5c6ccccc6n2c5c31)C(=O)NC4 [staurosporine]
Briefly: log2 fold change of tryptic peptide abundance, ligand vs vehicle (limited proteolysis) (log2 ratio); higher = more trypsin-susceptible (destabilized). As to conditions: ligand concentration: 20 uM; sample: K562 cleared lysate; digestion: 4 min, 22 C (HT-PELSA RT4min, Orbitrap Astral).
“PIP5K1C (peptide sequence: DCLVLESFK, peptide start residue: 305) (UniProt O60331)”: the log2 fold change was -0.54.

For the target “MELK (peptide sequence: DLKPENLLFDEYHK, peptide start residue: 132) (UniProt Q14680)”, the log2 fold change is -1.98.

As for “UniProt Q9BUB5 (peptide sequence: GLPTPQVLQR, peptide start residue: 382)”, the log2 fold change was found to be 0.803.

For the target “LIMK1 (peptide sequence: VNADPDYLPR, peptide start residue: 546) (UniProt P53667)”, the log2 fold change is -1.05.

Take “SLK (peptide sequence: LADFGVSAK, peptide start residue: 171) (UniProt Q9H2G2)”: the log2 fold change is -3.91.

With “CAMKK2 (peptide sequence: FYFQDLIK, peptide start residue: 291) (UniProt Q96RR4)”, the log2 fold change is -2.2.

As to “DTNBP1 (peptide sequence: YEDTWAALHRR, peptide start residue: 55) (UniProt Q96EV8)”, the log2 fold change was -0.512.

For “CEP170 (peptide sequence: SDSEATISR, peptide start residue: 1165) (UniProt Q5SW79)”, the log2 fold change worked out at 0.41.

“MOB2 (peptide sequence: ITDFQFK, peptide start residue: 35) (UniProt Q70IA6)”: the log2 fold change was determined as 0.834.

Regarding “UniProt P62269 (peptide sequence: KADIDLTKR, peptide start residue: 47)”, the log2 fold change is 0.394.

“SDAD1 (peptide sequence: TLYTHIVTDIK, peptide start residue: 136) (UniProt Q9NVU7)”: the log2 fold change is -0.683.

As for “HBE1 (peptide sequence: MNVEEAGGEALGR, peptide start residue: 19) (UniProt P02100)”, the log2 fold change was determined as 0.28.

As to “UniProt Q16629 (peptide sequence: YFQSPSR, peptide start residue: 189)”, the log2 fold change amounted to 1.29.

As for “RAF1 (peptide sequence: IGDFGLATVK, peptide start residue: 445) (UniProt P04049)”, the log2 fold change was 0.416.

With “UniProt Q9Y6E0 (peptide sequence: AANVLLSEHGEVK, peptide start residue: 159)”, the log2 fold change was -1.21.

For the target “POLR3A (peptide sequence: ISHICFGMK, peptide start residue: 15) (UniProt O14802)”, the log2 fold change is 0.539.

On to “FER (peptide sequence: NCLVGENNVLK, peptide start residue: 689) (UniProt P16591)”, for which the log2 fold change was -0.84.

With “UTP11 (peptide sequence: SELHLLDFQGK, peptide start residue: 121) (UniProt Q9Y3A2)”, the log2 fold change is -1.12.

On to “CCNB1 (peptide sequence: NVVMVNQGLTK, peptide start residue: 386) (UniProt P14635)”, for which the log2 fold change is -1.47.

With “UniProt P0DMV8 (peptide sequence: LLQDFFNGR, peptide start residue: 349)”, the log2 fold change turned out to be 0.293.

In the case of “KSR1 (peptide sequence: LSHDWLCYLAPEIVR, peptide start residue: 771) (UniProt Q8IVT5)”, the log2 fold change is -0.299.

With “DHX16 (peptide sequence: QQTEKPESEDEWER, peptide start residue: 153) (UniProt O60231)”, the log2 fold change worked out at 2.31.

Consider “OSBPL9 (peptide sequence: VVLPTFILER, peptide start residue: 391) (UniProt Q96SU4)”, for which the log2 fold change came to 0.326.

“UniProt P62995 (peptide sequence: SPSPYYSR, peptide start residue: 264)”: the log2 fold change was 1.31.

As for “HAT1 (peptide sequence: CNTNTAIELK, peptide start residue: 27) (UniProt O14929)”, the log2 fold change turned out to be 0.602.

On to “RPL5 (peptide sequence: GAVDGGLSIPHSTK, peptide start residue: 165) (UniProt P46777)”, for which the log2 fold change is 0.307.

Consider “MAP4K2 (peptide sequence: ALLTQLLDK, peptide start residue: 280) (UniProt Q12851)”, for which the log2 fold change is -0.962.

Turning to “XRCC5 (peptide sequence: VDEEQMK, peptide start residue: 326) (UniProt P13010)”, the log2 fold change was -0.825.

On to “UniProt Q9BVS4 (peptide sequence: VLTAVEMGMK, peptide start residue: 19)”, for which the log2 fold change is -1.57.
